Data published in ChEMBL document CHEMBL5606458, “ASAP - ZIKV NS2B-NS3 protease fluorescence single point” (2024).
Hit rate of the full screen: of about 2,700 compounds, about 160 (5.9%) showed an effect of 50% or more. The full list was thinned out, with strong results kept by preference.

Biological target: Nonstructural protein 3 (Zika virus) (UniProt A0A024AXB9)
[1] = PRVABC59, Concentration 15.0 uM, Number of replicates 1.0
[2] = PRVABC59, Concentration 50.0 uM, Number of replicates 1.0

Nonstructural protein 3 (Zika virus), sequence (A0A024AXB9 as listed by the source): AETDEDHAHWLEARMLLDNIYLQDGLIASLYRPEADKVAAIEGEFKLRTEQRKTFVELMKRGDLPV

## CNC(=O)c1nc(Cl)ccc1NS(=O)(=O)c1ccc(Oc2ccccc2Cl)cc1
PRVABC59, Concentration 49.5 uM, Number of replicates 2.0, Standard deviation 0.024233932131581936 %
  inhibition: -1.72%

## O=C(Nc1nc(Cl)nc2nc[nH]c12)c1cc(Cl)ccc1NS(=O)(=O)c1ccc(Oc2ccccc2Cl)cc1
[1]
  inhibition: 22.5%

## Cc1nn([C@@H](C)c2nnnn2C2CC2)cc1C1CCNCC1
PRVABC59, Concentration 49.5 uM, Number of replicates 2.0, Standard deviation 2.3033064314790743 %
  inhibition: -1.29%
PRVABC59, Concentration 99.01 uM, Number of replicates 2.0, Standard deviation 2.6844291293545366 %
  inhibition: -0.376%
PRVABC59, Concentration 198.0 uM, Number of replicates 2.0, Standard deviation 0.3562668047004051 %
  inhibition: -3.04%

## CC(C)(C)c1csc(NC(=O)c2cc(Cl)ccc2NS(=O)(=O)c2ccc(Oc3ccccc3Cl)cc2)n1
[1]
  inhibition: 22.1%

## Cc1cc(CO)c2cccc(NC(=O)c3nc(C4CCNCC4)oc3C)c2n1
PRVABC59, Concentration 49.95 uM, Number of replicates 2.0, Standard deviation 16.97136657317194 %
  inhibition: 81.5%
PRVABC59, Concentration 99.9 uM, Number of replicates 2.0, Standard deviation 2.022315036184036 %
  inhibition: 88.9%

## Cc1cc(CO)c2cccc(NC(=O)[C@H]3CCNC3)c2n1
PRVABC59, Concentration 49.95 uM, Number of replicates 2.0, Standard deviation 1.562551081581127 %
  inhibition: -4.16%
PRVABC59, Concentration 99.9 uM, Number of replicates 2.0, Standard deviation 2.5850257028478962 %
  inhibition: 4.64%

## Cc1cc(CO)c2cccc(Cc3ccccc3NC(=O)c3nc(C4CCNCC4)oc3C)c2n1
PRVABC59, Concentration 49.95 uM, Number of replicates 2.0, Standard deviation 3.130141914719793 %
  inhibition: 12.3%
PRVABC59, Concentration 99.9 uM, Number of replicates 2.0, Standard deviation 0.6412983547468495 %
  inhibition: 60.8%

## Cc1cc(CO)c2cccc(Cc3ccccc3NC(=O)c3nc(-c4ccccc4)oc3C(F)(F)F)c2n1
PRVABC59, Concentration 49.95 uM, Number of replicates 2.0, Standard deviation 1.8373680900098652 %
  inhibition: 5.06%
PRVABC59, Concentration 99.9 uM, Number of replicates 2.0, Standard deviation 1.2469667752869535 %
  inhibition: 9.26%

## Cc1cc(CO)c2cccc(Cc3cccc(NC(=O)c4nc(C5CCNCC5)oc4C)c3)c2n1
PRVABC59, Concentration 49.95 uM, Number of replicates 2.0, Standard deviation 2.83494201600161 %
  inhibition: -5.64%
PRVABC59, Concentration 99.9 uM, Number of replicates 2.0, Standard deviation 2.936734747350333 %
  inhibition: -6.74%

## Cc1cc(CO)c2cccc(NC(=O)c3nc(-c4ccccc4)oc3C(F)(F)F)c2n1
PRVABC59, Concentration 49.95 uM, Number of replicates 2.0, Standard deviation 2.699761899961709 %
  inhibition: 15.3%
PRVABC59, Concentration 99.9 uM, Number of replicates 2.0, Standard deviation 2.5993991268892636 %
  inhibition: 24.8%

## Cc1cc(N)c2cc(Cl)cc(Cl)c2n1
PRVABC59, Concentration 99.9 uM, Number of replicates 2.0, Standard deviation 12.824277322413067 %
  inhibition: -8.83%

## COC(=O)c1ccc(F)c(Cn2cc(C3CCNCC3)c(C)n2)c1
PRVABC59, Concentration 49.5 uM, Number of replicates 2.0, Standard deviation 1.8234550992150553 %
  inhibition: 1.56%
PRVABC59, Concentration 99.01 uM, Number of replicates 2.0, Standard deviation 0.947622366220452 %
  inhibition: 0.074%
PRVABC59, Concentration 198.0 uM, Number of replicates 2.0, Standard deviation 0.08409628118336304 %
  inhibition: 3.65%

## COc1cc(COc2cc(C)nc3ncnn23)nc(N2CCNCC2)n1
PRVABC59, Concentration 49.5 uM, Number of replicates 2.0, Standard deviation 2.68247440066745 %
  inhibition: 1.51%
PRVABC59, Concentration 99.01 uM, Number of replicates 2.0, Standard deviation 1.6078501771858478 %
  inhibition: 0.374%
PRVABC59, Concentration 198.0 uM, Number of replicates 2.0, Standard deviation 1.0644090707345926 %
  inhibition: 1.09%

## O=C(NCCCSc1ccccc1)c1cc(Cl)ccc1NS(=O)(=O)c1ccc(Oc2ccccc2Cl)cc1
[1]
  inhibition: 21.8%

## N#C[C@@H](NC(=O)c1cc(Cl)ccc1NS(=O)(=O)c1ccc(Oc2ccccc2Cl)cc1)c1ccc(F)cc1
[1]
  inhibition: 28.7%

## Cc1cc(CO)c2cccc(Cc3ccccc3C(=O)N(c3ncccn3)S(=O)(=O)c3ccc(N)cc3)c2n1
PRVABC59, Concentration 49.95 uM, Number of replicates 2.0, Standard deviation 0.5295893128804832 %
  inhibition: 2.68%
PRVABC59, Concentration 99.9 uM, Number of replicates 2.0, Standard deviation 0.15206043463069627 %
  inhibition: 8.61%

## Cc1cc(CO)c2cccc(CC(=O)N(c3ncccn3)S(=O)(=O)c3ccc(N)cc3)c2n1
PRVABC59, Concentration 49.95 uM, Number of replicates 2.0, Standard deviation 0.08143445481880901 %
  inhibition: 93.4%
PRVABC59, Concentration 99.9 uM, Number of replicates 2.0, Standard deviation 0.09670172922339526 %
  inhibition: 93.5%

## Cc1cc(CO)c2cccc(Cc3cccc(C(=O)N(c4ncccn4)S(=O)(=O)c4ccc(N)cc4)c3)c2n1
PRVABC59, Concentration 49.95 uM, Number of replicates 2.0, Standard deviation 0.9333358068338657 %
  inhibition: 1.86%
PRVABC59, Concentration 99.9 uM, Number of replicates 2.0, Standard deviation 0.5295896500552713 %
  inhibition: 17.8%

## c1ccn2c(CNCC3CCOCC3)nnc2c1
PRVABC59, Concentration 49.5 uM, Number of replicates 2.0, Standard deviation 1.8796463523944162 %
  inhibition: -1.69%
PRVABC59, Concentration 99.01 uM, Number of replicates 2.0, Standard deviation 2.0631141970669455 %
  inhibition: -2.09%
PRVABC59, Concentration 198.0 uM, Number of replicates 2.0, Standard deviation 1.9030296768293513 %
  inhibition: -4.01%

## Cc1cc(Br)ccc1CNC(=O)c1cc(Cl)ccc1NS(=O)(=O)c1ccc(Oc2ccccc2Cl)cc1
[1]
  inhibition: 27.2%

## O=C(Nc1ccccc1Cc1ccccc1)c1cc(Cl)ccc1NS(=O)(=O)c1ccc(Oc2ccccc2Cl)cc1
[1]
  inhibition: 55.2%

## O=C(Nc1ccc(OC(F)F)cc1)c1cc(Cl)ccc1NS(=O)(=O)c1ccc(Oc2ccccc2Cl)cc1
[1]
  inhibition: 57.7%

## O=C(NCc1nc(-c2ccccn2)no1)c1cc(Cl)ccc1NS(=O)(=O)c1ccc(Oc2ccccc2Cl)cc1
[1]
  inhibition: 54%

## O=C(NCc1ccc(-c2ccccn2)cc1)c1cc(Cl)ccc1NS(=O)(=O)c1ccc(Oc2ccccc2Cl)cc1
[1]
  inhibition: 31.7%

## O=C(NCCc1nc(-c2ccc(Cl)cc2)no1)c1cc(Cl)ccc1NS(=O)(=O)c1ccc(Oc2ccccc2Cl)cc1
[1]
  inhibition: 20.2%

## COc1cc(NC(=O)c2cc(Cl)ccc2NS(=O)(=O)c2ccc(Oc3ccccc3Cl)cc2)c(Cl)cc1Cl
[1]
  inhibition: 35%

## COc1c(Cl)cccc1NC(=O)c1cc(Cl)ccc1NS(=O)(=O)c1ccc(Oc2ccccc2Cl)cc1
[1]
  inhibition: 38.1%

## O=C(Nc1ccccc1Sc1ccccc1)c1cc(Cl)ccc1NS(=O)(=O)c1ccc(Oc2ccccc2Cl)cc1
[1]
  inhibition: 25.8%

## CNC(=O)c1ccccc1NC(=O)c1cc(Cl)ccc1NS(=O)(=O)c1ccc(Oc2ccccc2Cl)cc1
[1]
  inhibition: 12.1%

## O=C(Nc1ccc(SC(F)(F)F)cc1)c1cc(Cl)ccc1NS(=O)(=O)c1ccc(Oc2ccccc2Cl)cc1
[1]
  inhibition: 45.3%

## O=C(Nc1ccc(C(F)(F)F)cc1)c1cc(Cl)ccc1NS(=O)(=O)c1ccc(Oc2ccccc2Cl)cc1
[1]
  inhibition: 26.8%

## COc1ccc(NC(C)=O)cc1NC(=O)c1cc(Cl)ccc1NS(=O)(=O)c1ccc(Oc2ccccc2Cl)cc1
[1]
  inhibition: 55%

## CN1C(=O)c2ccc(NC(=O)C3CCN(c4ccc(C=O)cc4)CC3)cc2C1=O
[2]
  inhibition: 28.5%

## c1ccc2[nH]c(CC3CCN(c4ncnc5[nH]ccc45)CC3)nc2c1
PRVABC59, Concentration 49.5 uM, Number of replicates 2.0, Standard deviation 0.8729323765409018 %
  inhibition: -3.7%
PRVABC59, Concentration 99.01 uM, Number of replicates 2.0, Standard deviation 2.6991147561762485 %
  inhibition: 1.52%
PRVABC59, Concentration 198.0 uM, Number of replicates 2.0, Standard deviation 4.214592802372255 %
  inhibition: 7.18%

## CC(CNC(=O)c1cc(Cl)ccc1NS(=O)(=O)c1ccc(Oc2ccccc2Cl)cc1)(c1ccccc1)c1ccccc1
[1]
  inhibition: 31.7%

## COc1cccc(CCNC(=O)c2cc(Cl)ccc2NS(=O)(=O)c2ccc(Oc3ccccc3Cl)cc2)c1
[1]
  inhibition: 27.6%

## O=C(c1cc(Cl)ccc1NS(=O)(=O)c1ccc(Oc2ccccc2Cl)cc1)N1CCN(c2ccccc2O)CC1
[1]
  inhibition: -1.02%

## C[C@@H](c1ccccc1)N(Cc1ccncc1)C(=O)C1CCN(c2ccc(C=O)cc2)CC1
[2]
  inhibition: 21.5%

## C[C@H](NC(=O)c1cc(Cl)ccc1NS(=O)(=O)c1ccc(Oc2ccccc2Cl)cc1)c1ccc(N2CCOCC2)cc1
[1]
  inhibition: 18.7%

## O=C(Nc1ccc(N2CCOCC2=O)cc1)c1cc(Cl)ccc1NS(=O)(=O)c1ccc(Oc2ccccc2Cl)cc1
[1]
  inhibition: 48.5%

## O=C(Nc1ccc2scnc2c1)c1cc(Cl)ccc1NS(=O)(=O)c1ccc(Oc2ccccc2Cl)cc1
[1]
  inhibition: 71.2%

## Cc1cc(I)ccc1NC(=O)c1cc(Cl)ccc1NS(=O)(=O)c1ccc(Oc2ccccc2Cl)cc1
[1]
  inhibition: 20.7%

## O=C(Nc1cccc(N2CCOCC2)c1)c1cc(Cl)ccc1NS(=O)(=O)c1ccc(Oc2ccccc2Cl)cc1
[1]
  inhibition: 66.3%

## O=C(c1cc(Cl)ccc1NS(=O)(=O)c1ccc(Oc2ccccc2Cl)cc1)N1CCN(CCc2ccncc2)CC1
[1]
  inhibition: 6.55%

## O=C(Nc1cc(Cl)c(F)cc1F)c1cc(Cl)ccc1NS(=O)(=O)c1ccc(Oc2ccccc2Cl)cc1
[1]
  inhibition: 26.5%

## O=C(Nc1ccc(I)cc1F)c1cc(Cl)ccc1NS(=O)(=O)c1ccc(Oc2ccccc2Cl)cc1
[1]
  inhibition: 67.5%

## O=C(Nc1ccc(Cl)c(Cl)c1)c1cc(Cl)ccc1NS(=O)(=O)c1ccc(Oc2ccccc2Cl)cc1
[1]
  inhibition: 37.7%

## O=C(Nc1ccc(Br)nc1)c1cc(Cl)ccc1NS(=O)(=O)c1ccc(Oc2ccccc2Cl)cc1
[1]
  inhibition: 35.2%

## O=C(c1cc(Cl)ccc1NS(=O)(=O)c1ccc(Oc2ccccc2Cl)cc1)N1CCCN(CCCc2ccccc2)CC1
[1]
  inhibition: 11.4%

## O=C(c1cc(Cl)ccc1NS(=O)(=O)c1ccc(Oc2ccccc2Cl)cc1)N1CCN(CCc2ccccc2)CC1
[1]
  inhibition: 53.5%
